Results as given in the supplement of paper PMC6607015.
Structures can show the parent of a compound that is named as a salt.

Assays:
Details in all cases: compound concentration in added solution (µM; 5 µl added to 20 µl cells): 10; 18 h
[1] = test system: A431; experiment: LBPA endosome anti-LBPA integrated intensity (sum per cell), Z-score; higher = more LBPA staining
Summary of the method: (§1)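 Per-cell integrated LBPA or filipin intensity, whole-cell or within LBPA endosomes, is expressed as Z-scores normalised in AcuityXpress. HeLa MZ or A431 cells, 3,500 per well in 20 µl, sat on 5 µl of 10 µM compound solution in duplicate 384-well imaging plates for 18 h. They were then fixed in 4% PFA, stained, imaged in four 20× fields per well and segmented using MetaXpress.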

[2] = test system: HeLa MZ; experiment: as above
Summary of the method: as §1

[3] = test system: A431; experiment: whole-cell filipin (free cholesterol) integrated intensity, Z-score; higher = more cholesterol staining
Summary of the method: as §1

[4] = test system: HeLa MZ; experiment: as above
Summary of the method: as §1

[5] = test system: A431; experiment: filipin (cholesterol) integrated intensity within LBPA endosomes, Z-score; higher = more cholesterol in LBPA endosomes
Summary of the method: as §1

[6] = test system: HeLa MZ; experiment: as above
Summary of the method: as §1

SMILES | LBPA endosome anti-LBPA integrated intensity (z-score) [1] | LBPA endosome anti-LBPA integrated intensity (z-score) [2] | whole-cell filipin (z-score) [3] | whole-cell filipin (z-score) [4] | filipin (z-score) [5] | filipin (z-score) [6]
C(=C\c1ccccc1)/CN1CCN(C(c2ccccc2)c2ccccc2)CC1 [Cinnarizine] | -0.223 | 0.618 | -0.605 | -0.52 | -0.314 | -0.0159
O=C(O)CCCC[C@@H]1SC[C@@H]2NC(=O)N[C@@H]21 [Biotin] | -0.478 | -0.782 | -0.69 | -0.491 | -0.471 | -0.52
Cc1cc(C(=O)NNCc2ccccc2)no1 [Isocarboxazid] | -0.549 | -1.31 | -0.396 | -0.63 | -0.553 | -0.513
CCCc1nc2c(C)cc(-c3nc4ccccc4n3C)cc2n1Cc1ccc(-c2ccccc2C(=O)O)cc1 [Telmisartan] | -0.132 | 0.924 | 0.0869 | 0.281 | -0.34 | -0.264
CC[C@@H](CO)NCCN[C@@H](CC)CO [Ethambutol dihydrochloride] | -0.297 | -0.0372 | -0.506 | -0.399 | -0.429 | -0.483
CC(=O)OCC(=O)[C@@]12N=C(C)O[C@@H]1C[C@H]1[C@@H]3CCC4=CC(=O)C=C[C@]4(C)[C@H]3[C@@H](O)C[C@@]12C [Deflazacort] | -0.192 | 0.385 | 0.137 | 0.444 | -0.208 | -0.207
CN(C)[C@@H]1C(O)=C(C(=O)NCNCCCC[C@H](N)C(=O)O)C(=O)[C@@]2(O)C(O)=C3C(=O)c4c(O)cccc4[C@@](C)(O)[C@H]3C[C@@H]12 [Lymecycline] | -0.193 | 0.509 | 0.136 | 0.267 | -0.319 | -0.559
CNCCC(Oc1ccc(C(F)(F)F)cc1)c1ccccc1 (stereo unspecified) [Fluoxetine hydrochloride] | 2.5 | 0.902 | 0.302 | -0.115 | 2.19 | 1.62
C=CCc1ccccc1OCC(O)CNC(C)C (stereo unspecified) [Alprenolol hydrochloride] | -0.146 | -0.138 | 0.0188 | 0.141 | -0.22 | -0.133
NC[C@@H]1O[C@@H](O[C@H]2[C@H](O)[C@@H](O[C@H]3O[C@H](CO)[C@@H](O)[C@H](N)[C@H]3O)[C@H](N)C[C@@H]2N)[C@@H](O)[C@H](O)[C@H]1O [Kanamycin A sulfate] | -0.635 | -0.981 | -0.97 | -0.361 | -0.515 | -0.597
N#Cc1ccc(C2CCCc3cncn32)cc1 (stereo unspecified) [Fadrozole hydrochloride] | -0.639 | -1.49 | -1.18 | -0.874 | -0.538 | -0.502
CC(C)(C)NC[C@H](O)COc1ccccc1C1CCCC1 [Penbutolol sulfate] | 1.31 | 0.815 | 1.46 | 0.313 | 1.3 | 0.914
CN1CCN(c2c(F)cc3c(=O)c(C(=O)O)cn(CCF)c3c2F)CC1 [Fleroxacin] | -0.492 | -0.0484 | -0.0639 | 0.23 | -0.354 | -0.239
CCCCC(C)(O)C/C=C/[C@H]1[C@H](O)CC(=O)[C@@H]1CCCCCCC(=O)OC (mixture of isomers) [Misoprostol] | -0.446 | -0.811 | 0.395 | -0.741 | -0.436 | -0.608
COc1ccc([C@@H]2Sc3ccccc3N(CCN(C)C)C(=O)[C@@H]2OC(C)=O)cc1 [Diltiazem hydrochloride] | -0.508 | 0.314 | -0.778 | -0.456 | -0.362 | -0.144
CCN1CCN(C(=O)N[C@@H](C(=O)N[C@@H]2C(=O)N3[C@@H]2SC(C)(C)[C@@H]3C(=O)O)c2ccccc2)C(=O)C1=O [Piperacillin sodium salt] | -0.232 | -0.383 | -0.0934 | -0.425 | -0.285 | -0.478
Cn1ccnc1S [Methimazole] | -0.549 | -0.811 | -0.397 | -0.237 | -0.496 | -0.58
CCC1(c2ccccc2)NC(=O)N(C)C1=O (stereo unspecified) [Mephenytoin] | -0.412 | -0.524 | -0.0979 | -0.325 | -0.496 | -0.516
NS(=O)(=O)c1cc(Cl)c(Cl)c(S(N)(=O)=O)c1 [Dichlorphenamide] | -0.34 | -0.217 | -0.00386 | 0.196 | -0.409 | -0.301
CC/C(=C(\c1ccccc1)c1ccc(OCCN(C)C)cc1)c1ccccc1 [Tamoxifen citrate] | 2.11 | 0.441 | 0.819 | 0.438 | 2.05 | 2.47
C[N+](C)(C)CCCCCC[N+](C)(C)C [Hexamethonium dibromide dihydrate] | -0.482 | -1.09 | -0.483 | -0.775 | -0.514 | -0.624
